Bioassay records from PubChem.
TDP1 cell CPT – DT40-hTDP1 cell growth loss with CPT; chicken DT40 Tdp1-/-;hTDP1 cells + 20 nM CPT, ATP luminescence, 48 h; Potency, µM (top dose mostly 46.2 µM), for the others: top-dose activity change, negative = growth inhibition, actives largely listed as inhibitors; hit rate 12% among 420,000; AID 686979; note: potency is the fitted concentration of half-maximal effect; nearly all actives have a fitted effect of over 55% in size
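Chicken DT40 Tdp1-/- cells complemented with human TDP1, 400 cells/well, exposed to compounds plus 20 nM camptothecin for at least 48 h at 37 C; viability read as ATP content by CellTiter-Glo luminescence.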
HT1080 IDH1KD tx – toxicity to HT-1080 IDH1 knockdown cells (counter line). AID 686971. Potency, µM (series often up to 46.1 µM), for the others: top-dose activity, negative = toxicity, most hits filed as cytotoxic. hit rate 2% among 360,000. HT-1080 IDH1 knockdown viability, ATP luminescence, 48 h;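 note: potency is the fitted concentration of half-maximal effect; 0% = DMSO wells and -100% = cell-free medium wells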
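Viability of IDH1-knockdown HT-1080 fibrosarcoma cells was assessed by CellTiter-Glo after 48 h at 37 °C with titrated compound; concentration-effect curves were classified by fit quality and response size.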
HT1080-NT tox – kills 2HG-producing HT-1080-NT fibrosarcoma cells; HT-1080-NT fibrosarcoma viability, CellTiter-Glo ATP luminescence, 48 h; Potency, µM (highest dose often 46.1 µM), for inactives: top-dose activity, negative = less viability, most hits filed as cytotoxic; hit rate 1.6% among 360,000; AID 686970;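 note: NT is the 2HG producing partner of a matched IDH1 knockdown line; potency is the fitted concentration of half-maximal effect; 0% = DMSO-treated cells and -100% = media-only wells without cells; nearly all actives have a fitted effect of over 55% in size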
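Viability of the 2HG-overproducing fibrosarcoma line after 48 hours of compound exposure at 37 degrees C was determined by luminescence with CellTiter-Glo, and concentration-effect curves were then fitted and categorized.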
DT40 TDP1 no CPT – qHTS for Inhibitors of human tyrosyl-DNA phosphodiesterase 1 (TDP1): qHTS in cells in absence of CPT. Potency, µM (doses to about 46.2 µM), for inactives: top-dose activity change, negative = growth inhibition, usual class: inhibitors. hit rate 15% among 420,000. DT40 Tdp1-/- hTDP1 cells, no CPT, ATP luminescence, 48 h; note: potency is the fitted concentration of half-maximal effect; nearly all actives have a fitted effect of over 55% in size
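Compound effects on proliferation are scored in DT40 Tdp1-/-;hTDP1 cells in the absence of CPT. ATP levels (CellTiter-Glo luminescence) are recorded after a ≥48 hr, 37 °C incubation.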
IL-1B inflam inh – inhibitors of inflammasome signaling (IL-1 beta secretion) | THP-1 LPS/ATP IL-1B secretion, AlphaLISA, 16 h; hits give low values | activity change, % at 57.5 µM | hit rate 4.7% among 360,000 | AID 743279; in the data active = activity change below about -50%; inconclusive = mostly about -30% to -49%
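Secreted IL-1B measured by AlphaLISA bead assay after 16 h compound exposure of THP-1 cells; compounds (final up to 57.5 uM) added 1 h before LPS (250 ng/mL) and ATP (1.25 mM) stimulation; lower signal means less secretion.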
The depositor's hits bear a star; i = inactive; ? = inconclusive; nt = no result given. An excerpt weighted towards active compounds, which were near 19% of everything screened. Unless noted, calls come from the whole dose curve; as a rule, active = well fitted curve in the direction sought with a large enough effect; inconclusive = small, poorly fitted or top-dose-only effect, or another doubt; inactive = no such curve, though single readings can be large; an effect the other way counts as inactive or inconclusive. Unless noted, % is set by controls: 0 for no effect and ±100 for the full control effect.

SMILES	TDP1 cell CPT	HT1080 IDH1KD tx	HT1080-NT tox	DT40 TDP1 no CPT	IL-1B inflam inh
COc1cc(C(=O)N2CCCCC2c2cc(C(=O)NC(C)C)no2)cc(OC)c1C (stereo not drawn)	?	17%	?	?	15
CCOc1ccc(CCN2C(=O)C(=O)N([C@@H](Cc3ccccc3)CN3CCC[C@H]3CN3C(=O)C(=O)NC[C@@H]3CC(C)C)C[C@@H]2Cc2ccc(O)cc2)cc1	-91%	?	?	?	-53*
CC(C)N(Cc1nc(-c2ccccc2)no1)C(=O)c1ccc(Br)o1	-20%	-19%	-29%	16µM*	-22
CCn1nnc2cc(C(=O)NCC(c3ccccc3OC)N(C)C)ccc21 (stereo not drawn)	0%	-6%	-1%	-16%	26
CCOC(=O)c1cnc(-n2nc(C)cc2C)nc1NC	?	?	7.1µM*	?	-14
CCN(CC)S(=O)(=O)c1cc(NC(=O)C(C)N2CCc3ccccc32)ccc1C (stereo not drawn)	?	-24%	?	26µM*	?
C[C@@H]1CN([C@H](C)CO)S(=O)(=O)c2ccc(Br)cc2O[C@@H]1CN(C)Cc1ccc(-c2ccccc2)cc1	?	16µM*	18µM*	16µM*	-1
CC(=O)N1CCc2cc(CNC(=O)Nc3ccc(Br)c(C)c3)ccc21	?	nt	nt	3%	nt
CC(=O)Oc1cc(OC(C)=O)c2c(=O)cc(-c3ccc(OC(C)=O)c(OC(C)=O)c3)oc2c1	?	nt	nt	27µM*	nt
CNC(=O)c1[nH]cnc1C(=O)N[C@@H](CCCCNC(=O)OC(C)(C)C)C(=O)OC(C)(C)C	?	2%	-1%	-12%	2
CCOc1ccc(S(=O)(=O)NCc2csc(C)n2)cc1	-27%	2%	2%	-26%	24
O=C(C1CCCO1)N1CCN(C(=S)Nc2ccccc2Cl)CC1 (stereo not drawn)	?	-4%	1%	13%	-11
Cc1cccc(-c2nc3c(s2)CCc2onc(-c4ccc(Br)cc4)c2-3)c1	-23%	12%	-1%	-16%	-2
CCCCC[C@H](O)/C=C/[C@H]1CCC(=O)[C@@H]1CCCCCCC(=O)N1CCCCC1CO (stereo partly drawn)	23µM*	13µM*	16µM*	15µM*	-23
O=C(CNC(=O)OCc1ccccc1)OC(c1ccccc1)c1ccccc1	?	-9%	-25%	-26%	-9
COC(=O)c1cc(S(=O)(=O)N2CCN(c3cccc(C)c3C)CC2)c[nH]1	?	-8%	-11%	?	7
O=C(c1ccc(S(=O)(=O)Nc2ccc(F)cc2)cc1)N1CCN(c2ccccn2)CC1	?	-23%	-8%	18µM*	-54*
O=c1[nH]c(SCc2cccc(Cl)c2)nc2ccccc12	?	1%	-5%	-2%	0
CC(=O)OC[C@H]1O[C@@H](n2ncc(=O)[nH]c2=O)[C@H](OC(C)=O)[C@@H]1OC(C)=O	?	?	-8%	11µM*	92
CC1CCCCC12NC(=O)N(CC(=O)N1CCN(Cc3ccc(C#N)cc3)CC1)C2=O (stereo not drawn)	16µM*	-15%	-13%	7.3µM*	18
CCNC(=S)NNC(=O)c1cc(-c2ccc(OC)cc2)nc2ccccc12	3.7µM*	18µM*	10µM*	4.1µM*	-4
CC1O[C@@H](OCC2O[C@@H](Oc3cc(O)c4c(c3)OC(c3ccc(O)cc3)CC4=O)[C@H](O)[C@@H](O)[C@@H]2O)[C@H](O)[C@H](O)[C@H]1O (stereo partly drawn)	-3%	-1%	-7%	4%	-17
Cc1ccc2c(n1)sc1c(=O)n(-c3cccc(C(F)(F)F)c3)nnc12	-17%	nt	nt	?	nt
Cc1ccc(C(=O)CSc2nnc(-c3ccco3)n2C)cc1	?	-1%	4%	16µM*	-14
CCc1nnc(NC(=O)CSc2nnc(-c3ccccc3O)n2-c2ccc(C)cc2C)s1	?	?	4.6µM*	23µM*	51
SMILES	TDP1 cell CPT	HT1080 IDH1KD tx	HT1080-NT tox	DT40 TDP1 no CPT	IL-1B inflam inh
CCCCn1nc(NC(=O)CCC)c2cc3cc(OC)ccc3nc21	-24%	-14%	-14%	?	32
CCN(CC)c1nc2c3c(nc4c(c3c1C#N)CC(=O)N4c1ccc(Cl)cc1)NC(C)=N2	?	-1%	-1%	18µM*	-8
CN(C)c1ccc(C(=S)N2CCCCCC2)cc1	?	?	-21%	16µM*	3
CCc1nnc(NC(=O)c2sc3nc4cc(C)ccc4cc3c2N)s1	2.6µM*	4%	24%	2.9µM*	0
C#CC1(NC(=S)Nc2cccc(OC)c2)CCCCC1	1%	-24%	-1%	-6%	15
COC(=O)c1ccc2c(CCO)c[nH]c2c1	-18%	17%	20%	-25%	-4
O=[N+]([O-])c1ccc(OCCn2cnc3ccccc32)cc1	-14%	-11%	-17%	?	0
NC(=O)CC(NC(=O)c1cccc(Br)c1)c1ccc(N2CCC(Br)CC2)c([N+](=O)[O-])c1 (stereo not drawn)	21µM*	1%	3%	?	1
CCN(CCCNC(=O)C1CCCN(S(=O)(=O)CC)C1)c1cccc(C)c1 (stereo not drawn)	23µM*	-4%	2%	15µM*	5
O=C(Nc1ccc(Nc2ccccc2)cc1)C(Cl)Cl	1.2µM*	-15%	2%	1.8µM*	-89*
C/C(=N/NC(=O)c1cc(-c2ccc(Br)s2)[nH]n1)c1ccco1	-17%	?	-19%	?	-69*
O=C(/C(C=Nc1ccc(Br)cc1)=C(/O)c1ccco1)C(F)(F)F	-6%	-26%	-11%	-13%	-9
CCOC(=O)/C=c1/s/c(=C\c2c(OC)ccc3ccccc23)c(=O)n1CC(=O)NCC1CCCO1 (stereo not drawn)	23µM*	?	16µM*	26µM*	6
Cc1ccc(S(=O)(=O)NCc2ccc(N3CCN(C(=O)OC(C)(C)C)CC3)cc2)cc1	13µM*	-1%	4%	16µM*	21
COc1cccc(CNn2cnnc2)c1OCc1ccc(F)cc1	-7%	15%	9%	-3%	0
Oc1ccc(C[C@@H]2CNCCN2CC2(c3ccccc3)CC2)cc1	?	2%	-11%	?	?
O=C(Cc1ccon1)c1ccc(O)cc1O	2%	1%	20%	18%	23
Cc1cccc(NC(=O)CN2CCN(C(=O)CNC(=O)c3ccc(-c4ccccc4)cc3)CC2)c1C	4.6µM*	10µM*	?	2.3µM*	38
CCc1cc2cc(C(=O)N3CCN(Cc4ccccc4)CC3)sc2s1	?	2%	3%	?	-85*
